# Results taken from PubChem BioAssay (NCATS).
# Inconclusive results are not listed. The source made the active and inactive calls. Calls come from the whole dose curve; as a rule, active = well fitted curve in the direction sought with a large enough effect; inconclusive = small, poorly fitted or top-dose-only effect, or another doubt; inactive = no such curve, though single readings can be large; an effect the other way counts as inactive or inconclusive.
# Target: Cytochrome P450 3A4 (Homo sapiens) (UniProt P08684)
# Sequence (P08684 whole entry, looked up): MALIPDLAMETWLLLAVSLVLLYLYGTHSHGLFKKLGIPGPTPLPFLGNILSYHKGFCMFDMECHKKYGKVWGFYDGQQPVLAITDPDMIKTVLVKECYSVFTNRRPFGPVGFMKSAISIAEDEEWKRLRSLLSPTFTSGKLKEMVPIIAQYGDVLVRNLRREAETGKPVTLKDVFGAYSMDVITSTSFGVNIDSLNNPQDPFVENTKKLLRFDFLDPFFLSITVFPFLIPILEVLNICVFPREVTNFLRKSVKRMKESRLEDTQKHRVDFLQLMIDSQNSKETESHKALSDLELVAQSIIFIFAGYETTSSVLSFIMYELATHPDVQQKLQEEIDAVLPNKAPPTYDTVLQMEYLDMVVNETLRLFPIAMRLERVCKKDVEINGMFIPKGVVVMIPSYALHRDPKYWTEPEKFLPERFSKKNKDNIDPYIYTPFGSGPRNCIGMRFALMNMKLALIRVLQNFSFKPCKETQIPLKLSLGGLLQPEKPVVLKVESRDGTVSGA
# Test: qHTS Assay for Inhibitors and Substrates of Cytochrome P450 3A4 (AID 884); note: nearly all actives have a fitted effect of over 50% in size; for activity change, negative = inhibition: % is set by controls: 0 for no effect and ±100 for the full control effect
# Details: recombinant CYP3A4, Luciferin-PPXE luminescence; series mostly up to 57.1 µM; activity change, negative = inhibition: at the top concentration
# In short: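 Luminescent readout of luciferin produced by CYP3A4 (20 nM) dealkylation of Luciferin-PPXE, 25 uM (its KM). NADPH-driven reaction ran 60 min at RT after 10 min compound preincubation; data scaled to 57 uM ketoconazole as 100% inhibition.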
# Potency is the fitted concentration of half-maximal effect.
SMILES,Potency,"activity change, negative = inhibition"
COC(=O)CC1C(C)(C)C(=O)C2CC3=C4CC(=O)OC(c5ccoc5)[C@]4(C)CCC3[C@@]1(C)C2=O (some centres not stated),1.58 µM (active),
C/C=C1\C2C=C(C)C[C@@]1(N)c1ccc(=O)[nH]c1C2,,-13% (inactive)
CCOC(=O)CCC(=O)O[C@H]1C(O[C@@H]2C(C)[C@H](O[C@H]3C[C@@](C)(OC)C(O)C(C)O3)C(C)C(=O)OC(CC)[C@@](C)(O)C(O)[C@H](C)C(=O)C(C)C[C@]2(C)O)OC(C)CC1N(C)C (some centres not stated),20 µM (active),
C=C[C@](C)(O)CCC1C(=C)CCC2[C@@](C)(CO)CCC[C@@]12C (some centres not stated),2.51 µM (active),
COC1(C)CCC2OC2(C)CCC2C1CC2(C)C (configuration not stated),10 µM (active),
CC(=O)OCCC(C)CCC=C(C)C (configuration not stated),,-17% (inactive)
CC(CCC(=O)O)C1CCC2C3CC[C@@H]4CCCC[C@@]4(C)C3CC[C@@]12C (some centres not stated),,-16.1% (inactive)
CC1CC[C@@]23CCC4(C)[C@@]5(C)CCC6C(C)(C)C(O)CC[C@@]6(C)C5C=C[C@@]4(OC2=O)C3C1C (some centres not stated),5.01 µM (active),
CCCc1cc(OC)c2c(c1)OCO2,7.94 µM (active),
C=C1C2CC[C@@]3(C)C(c4ccoc4)OC(=O)C[C@@]13OC1CC(=O)C(C)(C)C(C(O)C(=O)OC)[C@]12C (some centres not stated),2.51 µM (active),
CC(=O)OC1CC2C(C)(C)C(O)CC(O)[C@@]2(C)C2CC[C@@]3(C)C(=CC(=O)OC3c3ccoc3)[C@]12C (some centres not stated),3.98 µM (active),

# Target: Cytochrome P450 3A4 (Homo sapiens) (UniProt P08684)
# Test: qHTS Assay for Activators of Cytochrome P450 3A4 (AID 885); note: nearly all actives have a fitted effect of over 65% in size
# Details: recombinant CYP3A4, Luciferin-PPXE luminescence, 60 min; series mostly up to 57.1 µM; activity change, positive = activation: at the top concentration
# In short: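 Activators are scored by enhanced luminescence from CYP3A4 conversion of luciferin-PPXE (25uM, equal to KM) to luciferin, after 60 min at RT with an NADPH-regenerating system.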
SMILES,"activity change, positive = activation",Potency
COC(=O)CC1C(C)(C)C(OC(C)=O)[C@@]2(O)C=C3C4CC(=O)OC(c5ccoc5)[C@]4(C)CCC3[C@@]1(C)C2=O (some centres not stated),-91.6% (inactive),
CC(=O)OCC(=O)C1CCC2C3CCC4=CC(=O)CC[C@@]4(C)C3CC[C@]12C (some centres not stated),,3.16 µM (active)
CC(=O)OC1C[C@@]2(C)C(c3ccoc3)OC(=O)C3O[C@@]32[C@]2(C)C(OC(C)=O)CC3C(C)(C)C(OC(C)=O)CC(OC(C)=O)[C@@]3(C)C12 (some centres not stated),-90.4% (inactive),
COc1ccc2c(c1)OCC(Cc1ccc(OC)c(O)c1)C2=O (configuration not stated),-86.1% (inactive),
CC(=O)OC1C=C[C@]2(C)C(CC(OC(C)=O)[C@@]3(C)C4=CC(=O)OC(c5ccoc5)[C@]4(C)CCC23)C1(C)C (some centres not stated),,12.6 µM (active)
CC1(C)C(=O)CC[C@@]2(C)C1CC(O)[C@@]1(C)C3=CC(=O)OC(c4ccoc4)[C@]3(C)CCC21 (some centres not stated),-70.4% (inactive),
C/C=C(\C)C(=O)OC1[C@@H]2C=C3C4CC(=O)OC(c5ccoc5)[C@]4(C)CCC3[C@@](C)(C2=O)C(C(O)C(=O)OC)C1(C)C (some centres not stated),-98.2% (inactive),
CNc1ccccc1C(=O)N1CCc2c([nH]c3ccccc23)C1=O,-90.2% (inactive),
CC(=O)OC1CC(OC(C)=O)[C@]2(C)C(CC(=O)[C@]3(C)C2CC[C@@]2(C)C(c4ccoc4)OC(=O)C4O[C@@]423)C1(C)C (some centres not stated),-92.5% (inactive),
Cc1ccc2c(c1)CC[C@H]1CC(=O)CC[C@@]21C,-80.7% (inactive),
CCN(CC)Cc1ccc(Nc2ccnc3cc(Cl)ccc23)cc1O,,7.94 µM (active)
COc1ccc2c(c1)[C@]1(C)CCC(=O)C[C@H]1CC2,-78.4% (inactive),
CCCCCC(=O)Cc1cc(O)cc(O)c1C(=O)Oc1cc(CC(=O)CCCCC)c(C(=O)O)c(OC)c1,-62% (inactive),
COc1c(OC)c2occc2c2oc(=O)ccc12,-82.1% (inactive),
Nc1nc2c(nc(Sc3ccc(Cl)cc3)n2C2OC(CO)C(O)C2O)c(=O)[nH]1 (configuration not stated),-66.9% (inactive),
COc1ccc(C2CC(=O)c3c(O)cc(O)cc3O2)cc1O (configuration not stated),-90.2% (inactive),
O=C1CC(c2ccc(O)c(O)c2)Oc2cc(O)cc(O)c21 (configuration not stated),-61.8% (inactive),
COc1ccc(/C=C/C(=O)c2ccc(O)cc2O)cc1OC,-80.8% (inactive),
COC(=O)CC1C(C)(C)C(=O)C2CC3=C4CC(=O)OC(c5ccoc5)[C@]4(C)CCC3[C@@]1(C)C2=O (some centres not stated),-67.5% (inactive),
CCOC(=O)CCC(=O)O[C@H]1C(O[C@@H]2C(C)[C@H](O[C@H]3C[C@@](C)(OC)C(O)C(C)O3)C(C)C(=O)OC(CC)[C@@](C)(O)C(O)[C@H](C)C(=O)C(C)C[C@]2(C)O)OC(C)CC1N(C)C (some centres not stated),-63.5% (inactive),
C=C[C@](C)(O)CCC1C(=C)CCC2[C@@](C)(CO)CCC[C@@]12C (some centres not stated),-118% (inactive),
COC1(C)CCC2OC2(C)CCC2C1CC2(C)C (configuration not stated),-66.8% (inactive),
CC1CC[C@@]23CCC4(C)[C@@]5(C)CCC6C(C)(C)C(O)CC[C@@]6(C)C5C=C[C@@]4(OC2=O)C3C1C (some centres not stated),-81.5% (inactive),
CCCc1cc(OC)c2c(c1)OCO2,-65% (inactive),
C=C1C2CC[C@@]3(C)C(c4ccoc4)OC(=O)C[C@@]13OC1CC(=O)C(C)(C)C(C(O)C(=O)OC)[C@]12C (some centres not stated),-84.8% (inactive),
CC(=O)OC1CC2C(C)(C)C(O)CC(O)[C@@]2(C)C2CC[C@@]3(C)C(=CC(=O)OC3c3ccoc3)[C@]12C (some centres not stated),-103% (inactive),
